# Compounds without any hit were thinned out: in the full panel of roughly 83,000, 20% have a hit.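 Growth was measured after 48 h exposure to one concentration of compound in 96-well plates. Values under 10 count as active.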 Unmarked numbers belong to inactive results. Activity calls are given as the source filed them.
# Assays:
# Experiment in all cases: NCI-60 one-dose screen, 48 h (100 = growth as untreated, 0 = no growth, -100 = all killed)
# Details in all cases: 10 µM unless noted
# T-47D breast = system: T-47D breast
# BT-549 breast = system: BT-549 breast
# MDA-MB-435 melanoma = system: MDA-MB-435 melanoma
# SW-620 colon = system: SW-620 colon
# MCF7 breast = system: MCF7 breast
# HCT-116 colon = system: HCT-116 colon
# HCC-2998 colon = system: HCC-2998 colon
# KM12 colon = system: KM12 colon
Compound,growth (T-47D breast),growth (BT-549 breast),growth (MDA-MB-435 melanoma),growth (SW-620 colon),growth (MCF7 breast),growth (HCT-116 colon),growth (HCC-2998 colon),growth (KM12 colon)
COc1ccc(C(=O)c2cc(OC)c(OC)c(OC)c2)cc1/C=C/C(=O)c1ccc(OC)c(OC)c1,35.2%,36.5%,20%,9.37% (active),17.3%,10.4%,45.9%,9.37% (active)
COc1ccc(/C=C/c2cc(N3CCOCC3)c3cc(F)c(F)cc3n2)cc1OC,37.9%,45.2%,51%,45.8%,22.1%,24.5%,29%,33.3%
CC1CCc2c(sc(NC(=O)CSc3nnc4ccccn34)c2C(N)=O)C1 (configuration not stated),105%,142%,99%,109%,96%,104%,105%,108%
CCOC(=O)C1=C(C)NC(=O)NC1c1ccc(OCC(=O)N/N=C/c2ccc(Cl)cc2)cc1 (configuration not stated),87.1%,87.5%,90.6%,94.2%,90.1%,94.2%,97.5%,96.3%
COc1cc(C2C=C(C)N=C3SC=C(C)N32)cc(OC)c1OC (configuration not stated),7.98% (active),-49.9% (active),-33.3% (active),-44.5% (active),-14.8% (active),-67.5% (active),-90.5% (active),-77% (active)
CSc1ccccc1C#C/C=C\C#Cc1ccccc1N1CCCC1=O,63.2%,69.7%,8.9% (active),26.9%,37.6%,34.4%,50.2%,44.4%
COc1ccc(/C=C/C(=O)OCC(=O)NNC(=O)c2ccccc2)cc1OC,101%,98.6%,104%,98.4%,85.6%,103%,127%,115%
O=c1oc2cc(OS(=O)(=O)c3ccccc3)c(Cl)cc2c2c1CCCCCC2,73.9%,79.1%,90%,98.1%,90.6%,74.8%,106%,92.1%
CN=S(=O)(NC(=O)c1ccc(Cl)cc1Cl)c1ccc(Br)s1 (configuration not stated),95.8%,103%,97.6%,98.8%,101%,102%,111%,110%
O=S(=O)(c1ccccc1)n1ccc(-c2ccc3c(c2)CCO3)n1,68.8%,96%,104%,93.6%,83.2%,89.1%,90.8%,91.9%
C=C1C(=O)O[C@H]2[C@H]1CC/C(COC(=O)NCc1cc(OC)c(OC)c(OC)c1)=C\CC[C@@]1(C)O[C@@H]21,34%,55.1%,62.8%,15.6%,17%,18.7%,101%,92%
Cc1c(C(=O)NCc2ccccc2)[n+](=O)c2cc(F)ccc2n1[O-],107%,121%,93.5%,107%,97.1%,97.9%,88.4%,111%
Cc1cc(N/C=c2\sc3ncnn3c2=O)no1,96.1%,104%,97.6%,98.8%,86.1%,95.1%,96.9%,84.3%
OC1CC2c3ccccc3C1c1ccccc12 (configuration not stated),111%,108%,107%,108%,98.8%,103%,108%,107%
O=C(c1ccncc1)N1N=C(c2ccc(Cl)cc2)CC1c1c[nH]c2ccccc12 (configuration not stated),74.8%,92.8%,99.9%,96%,70.2%,94.3%,105%,96.8%
COc1ncc(-c2ccc3ncnc(Nc4cccc(Cl)c4)c3c2)cc1NS(=O)(=O)C1CC1,-1.98% (active),2.9% (active),47.9%,51.1%,7.65% (active),49.2%,59.9%,69.7%
NS(=O)(=O)c1ccc(NCC(=O)Nc2ccc(-c3nc4ccccc4s3)cc2)cc1,46.4%,14.5%,77%,63.7%,27.6%,25.1%,87.6%,61.6%
O=C(/C=C/CN1CCCCC1)Nc1cc2c(Nc3ccc(F)c(Cl)c3F)ncnc2cc1OCCOC(F)F,-1.83% (active),18.3%,8.14% (active),10.3%,17.6%,6.6% (active),40.6%,36.5%
N#CC1=C(N)n2nc(-c3ccncc3)nc2NC1c1cccc2ccccc12 (configuration not stated),66.2%,90.1%,88.1%,100%,80.5%,87.9%,105%,97.6%
COc1cc(OC)c(C(=O)/C=C/c2cccc(C#N)c2)c(OC)c1,4.14% (active),-3.25% (active),7.3% (active),6.58% (active),15%,2.91% (active),14.4%,6.41% (active)
O=S(=O)(NCCCNc1cc(-c2cn(-c3ccccc3)nc2-c2cccc(O)c2)ccn1)c1cccc(F)c1,15.6%,44.7%,49.3%,29.5%,31.2%,32.1%,10.3%,28.2%
CCC1=C[C@@H]2CN(C1)Cc1c([nH]c3ccccc13)[C@@](C(=O)OC)(c1cc3c(cc1OC)N(C=O)[C@H]1[C@@](O)(C(=O)OC)[C@H](OC(C)=O)[C@]4(CC)[C@@H]5C[C@@H]5CN5CC[C@]31[C@@H]54)C2,97.5%,47.9%,-57.1% (active),26.3%,10.9%,7.99% (active),-13% (active),8.8% (active)
CCCCCC(=O)OCc1ccccc1,95.2%,84.5%,96.3%,98.1%,97.4%,93.8%,96.9%,98.1%
O=S(=O)(NCCNc1cc(-c2cn(-c3ccccc3)nc2-c2ccccc2)ccn1)c1ccc(F)cc1,50.5%,94.8%,83.9%,95.4%,86.3%,79.4%,102%,87.3%
COc1ccc(Cn2c(SC)nc(=O)n(Cc3ccc(Cl)cc3)c2=O)cc1,81.8%,97%,111%,103%,92%,93.9%,103%,97.5%
O=C(Nc1ccc(F)cc1)c1cc([N+](=O)[O-])ccc1O,56%,81.5%,72.2%,76.5%,61.5%,66.8%,63.9%,51.6%
COc1ccc(NC(=O)CSc2nc3ccc(Cl)cc3c(=O)n2-c2ccccc2C(F)(F)F)c(OC)c1OC,61.9%,72.8%,92.3%,94%,78.9%,70.1%,99%,95.7%
NC(=O)NNC(=O)c1ccccc1,111%,107%,105%,108%,100%,99.7%,107%,103%
COC1=CC(c2ccc[nH]2)=N/C1=C\c1[nH]c(C)c(C(=O)CCCCC(=O)Oc2ccc3c(c2)CCC2C3CC[C@]3(C)[C@@H](O)CC[C@@H]23)c1C (some centres not stated),5.62% (active),50.3%,51.2%,37.4%,27.2%,20.9%,83.1%,29.4%

# — PubChem BioAssay (NCI)
